In PubChem BioAssay (NCI) one finds growth data, which are given here for 16 molecules.

The panel holds about 83,000 compounds, 20% with a hit somewhere; the sample as a whole holds those more often.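 Method: cells in 96-well plates; compound added at one concentration; 48 h incubation; percent growth measured; values under 10 scored active.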 Values without a mark were called inactive. The source made the active and inactive calls.

Experiment in all cases: NCI-60 one-dose screen, 48 h (100 = growth as untreated, 0 = no growth, -100 = all killed)
One test has as its system NCI-H23 lung. The following applies: 10 µM unless noted.
The test system of the next test is NCI-H322M lung. To be noted: 10 µM unless noted.
For the next test, the system named is HOP-62 NSCLC. The following applies: 10 µM unless noted.
For another test, the system named is NCI-H460 lung. The following applies: 10 µM unless noted.
The subject of a further test is HOP-92 NSCLC. The following applies: 10 µM unless noted.
In a further test the test system is NCI-H522 lung. The following applies: 10 µM.
The subject of another test is A549/ATCC NSCLC. The following applies: 10 µM unless noted.
For the next test, the system named is 786-0 renal. The following applies: 10 µM unless noted.
A further test relates to COLO 205 colon. To be noted: 10 µM unless noted.

For the molecule `COc1ccc(S(=O)(=O)c2ccc(C(N)=O)cc2)cc1NC(=O)c1[nH]c(C)c2c1CCCCC2=O`, the growth is 58.7% in the test with NCI-H23 lung; 68.5% in the test on NCI-H322M lung; 38.8% with HOP-62 NSCLC; 70.3% in the test with NCI-H460 lung; 23.6% in the test on HOP-92 NSCLC; 42.7% in the test with NCI-H522 lung. Also, the figures for the growth in the test with A549/ATCC NSCLC and in the test on 786-0 renal were 87.7% and 60%, respectively.

Consider `CCN(CC)c1ccc2c(c1)OS(=O)(=O)N=C2`, for which the growth was 95.6% in the test on NCI-H23 lung; 107% in the test on NCI-H322M lung; 99.9% in the test on HOP-62 NSCLC; 109% in the test on NCI-H460 lung; 85.4% with HOP-92 NSCLC; 97.6% with NCI-H522 lung. Also, the growth in the test on A549/ATCC NSCLC is 106%; with 786-0 renal, 93%.

In the case of `O=C1CCC(N2C(=O)c3cccc(NCCOCCOCCNC(=O)c4cc5c(o4)C(=O)c4ccccc4C5=O)c3C2=O)C(=O)N1` (stereo not drawn), the growth with NCI-H23 lung is -53.9% (active); with NCI-H322M lung, -76.6% (active); with HOP-62 NSCLC, -58.2% (active); in the test on NCI-H460 lung, -81.3% (active); in the test with HOP-92 NSCLC it was 60.4%; with NCI-H522 lung, -55% (active). For the same molecule, the growth in the test with A549/ATCC NSCLC is -30.2% (active); in the test with 786-0 renal it was 17.8%.

Consider `O=C(N/N=C/c1ccc(OC(F)F)c(OC2CCCC2)c1)c1cnn2c1NC(c1ccccc1)C2` (stereo not drawn), for which the growth in the test on NCI-H23 lung was 97.5%; in the test on NCI-H322M lung it was 92.6%; in the test on HOP-62 NSCLC, 84.9%; in the test with NCI-H460 lung, 82.4%; in the test on HOP-92 NSCLC it was 80.6%; with NCI-H522 lung, 78.8%. Further, the growth is 73.8% with A549/ATCC NSCLC and 89.2% in the test on 786-0 renal.

Regarding `COc1cc2cc(Oc3ccc(NC(=O)Nc4ccc(Cl)c(C(F)(F)F)c4)cc3)c(C)nc2cc1OCCN1CCCCC1`, the growth was -80.4% (active) in the test on NCI-H23 lung; 8.09% (active) with NCI-H322M lung; 85.6% in the test on HOP-62 NSCLC; -82% (active) with NCI-H460 lung; 37.4% with HOP-92 NSCLC; -54.4% (active) in the test with A549/ATCC NSCLC. Moreover, the growth in the test with 786-0 renal was -89.3% (active); with COLO 205 colon, -81.4% (active).

Take `O=C(N/N=C(\CS(=O)(=O)c1ccccc1)c1cc2ccccc2oc1=O)c1ccccc1`: the growth in the test on NCI-H23 lung was 97.9%; in the test with NCI-H322M lung it was 107%; in the test with HOP-62 NSCLC, 117%; with NCI-H460 lung, 101%; in the test on HOP-92 NSCLC it was 117%; in the test on NCI-H522 lung, 100%. The results for the growth in the test on A549/ATCC NSCLC and in the test with 786-0 renal were 93.1% and 106%, respectively.

With `O=C1c2ccccc2-c2nnc(-c3ccc(Br)cc3)cc21`, the growth in the test with NCI-H23 lung is 47%; in the test on NCI-H322M lung, 86.8%; in the test with HOP-62 NSCLC it was 56.3%; in the test with NCI-H460 lung it was 81.6%; in the test on HOP-92 NSCLC, 78.6%; with A549/ATCC NSCLC it was 1.3% (active). Besides, the growth is 82.3% with 786-0 renal and 99.7% with COLO 205 colon.

With `COc1cc2oc(-c3ccc(O)cc3)cc(=O)c2c(O)c1I`, the growth is 99.6% in the test on NCI-H23 lung; 108% in the test with NCI-H322M lung; 126% in the test on HOP-62 NSCLC; 101% in the test with NCI-H460 lung; 113% with HOP-92 NSCLC; 86.2% in the test on NCI-H522 lung. Also, the growth is 96.7% in the test with A549/ATCC NSCLC and 100% with 786-0 renal.

`COc1ccc(/C=C2\Oc3cc(C)c(Cl)cc3C2=O)cc1OC`: the growth is 103% in the test with NCI-H23 lung; 107% with NCI-H322M lung; 111% with HOP-62 NSCLC; 103% in the test with NCI-H460 lung; 101% with HOP-92 NSCLC; 82.7% in the test on NCI-H522 lung. Further, the results for the growth in the test with A549/ATCC NSCLC and in the test with 786-0 renal were 98.3% and 95.7%, respectively.

As for `Cc1ccccc1-c1cc(-c2ccc(Br)s2)[nH]c(=O)c1C#N`, the growth was 96.8% in the test with NCI-H23 lung; 97.9% in the test on NCI-H322M lung; 104% in the test on HOP-62 NSCLC; 106% with NCI-H460 lung; 77.9% in the test on HOP-92 NSCLC; 93.4% in the test with NCI-H522 lung. Besides, the growth with A549/ATCC NSCLC was 107%; in the test on 786-0 renal, 97.6%.

As for `N#Cc1c(-c2cccc(F)c2)cc(-c2ccc(Br)s2)[nH]c1=O`, the growth in the test with NCI-H23 lung was 84.9%; in the test with NCI-H322M lung it was 87.9%; in the test with HOP-62 NSCLC it was 72.2%; in the test with NCI-H460 lung, 38.6%; in the test with HOP-92 NSCLC it was 42.6%; in the test on NCI-H522 lung, 35.7%. Besides, the results for the growth in the test with A549/ATCC NSCLC and in the test on 786-0 renal were 59.4% and 96.3%, respectively.

On to `COc1ccc(-n2c(SCc3cc(OC)c(OC)c(OC)c3)nc3ccc(C)cc3c2=O)c(OC)c1`, for which the growth in the test with NCI-H23 lung was 17.8%; in the test on NCI-H322M lung it was 28%; in the test with HOP-62 NSCLC it was 47.4%; in the test with NCI-H460 lung it was 4.59% (active); with HOP-92 NSCLC, 22.7%; with A549/ATCC NSCLC, 19%. Moreover, the figures for the growth in the test with 786-0 renal and with COLO 205 colon were 29.6% and -4.21% (active), respectively.

For the molecule `Cc1ccc(NS(=O)(=O)c2ccc(-c3cnc(C4CC4)o3)cc2)cc1`, the growth with NCI-H23 lung is 58.8%; in the test with NCI-H322M lung, 69%; in the test on HOP-62 NSCLC it was 36.4%; in the test on NCI-H460 lung, 7.82% (active); in the test with HOP-92 NSCLC, 57%; with NCI-H522 lung, 9.2% (active). Further, the growth in the test on A549/ATCC NSCLC was 40.2%; in the test on 786-0 renal, 50.8%.

As for `O=c1[nH]c(=S)c2c(n1CCCO)CCC2`, the growth was 99.8% with NCI-H23 lung; 108% in the test with NCI-H322M lung; 104% with HOP-62 NSCLC; 107% in the test with NCI-H460 lung; 109% in the test with HOP-92 NSCLC; 88.4% with NCI-H522 lung. The growth is 100% in the test with A549/ATCC NSCLC and 102% with 786-0 renal.

Regarding `Nc1cc2[nH]c(=O)c3ccccc3c2cc1Br`, the growth in the test on NCI-H23 lung is 70.5%; with NCI-H322M lung, 86%; in the test with HOP-62 NSCLC, 68.9%; with NCI-H460 lung it was 67.3%; with HOP-92 NSCLC it was 58.4%; in the test with NCI-H522 lung, 90%. Moreover, the growth was 84.5% in the test on A549/ATCC NSCLC and 104% with 786-0 renal.

Regarding `Cc1ccc2nc(NC(=O)CSC(=S)N3CCN(C)CC3)sc2c1`, the growth with NCI-H23 lung was 92.4%; in the test with NCI-H322M lung it was 106%; with HOP-62 NSCLC it was 106%; in the test on NCI-H460 lung it was 106%; in the test with HOP-92 NSCLC, 94.5%; in the test with A549/ATCC NSCLC, 95.3%. For the same molecule, the growth in the test on 786-0 renal was 108%; in the test on COLO 205 colon, 105%.
